Values joined by “and” are separate entries in the source; they are usually repeats but may differ in a detail not shown here. Identical values can stand only once. Active and inactive are the calls of the source. Rule for the calls: active = hit-call score of the fitted dose curve at least 0.9, where 1 is the maximum; inactive = score below 0.9.
How the values were obtained:
[1] = ATG_EGR_CIS: Attagene CIS-FACTORIAL HepG2 Assay for human Early Growth Response 1 (EGR1) (AID 2282938); settings: HepG2 Attagene CIS-FACTORIAL EGR reporter mRNA; actives raise or lower the signal
Summary of the method: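 After 24 h compound exposure, RNA from reporter-transfected HepG2 cells was reverse-transcribed, PCR-amplified, fluorescently labelled and resolved by capillary electrophoresis. EGR1 reporter transcript changes, up or down, were fitted against DMSO, reflecting endogenous transcription-factor activity.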

[2] = ATG_M_19_CIS: Attagene CIS-FACTORIAL HepG2 Assay for M19 Transcription Factor (Internal Marker) (AID 2282939); settings: HepG2 Attagene CIS-FACTORIAL M19 internal marker reporter; actives raise or lower the signal
Summary of the method: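 In this multiplexed cell assay, transiently transfected HepG2 reporter units report endogenous transcription-factor activity; after 24 hours of treatment, labelled reporter cDNA fragments are quantified by capillary electrophoresis and fitted bidirectionally against DMSO.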

[3] = ATG_ERE_CIS: Attagene CIS-FACTORIAL HepG2 Assay for Estrogen Response Element (ERE) (AID 2282940); settings: HepG2 ERE cis-reporter, Attagene RNA transcript; actives raise or lower the signal
Summary of the method: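 Measuring endogenous transcription factor output, the assay doses transfected HepG2 cells for 24 hours and quantifies reporter transcripts by fluorescent RT-PCR and capillary electrophoresis, with DMSO as baseline.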

[4] = ATG_Ets_CIS: Attagene CIS-FACTORIAL HepG2 Assay for human Erythroblast Transformation Specific (ETS) (AID 2282941); settings: HepG2 ETS cis-reporter transcription; AC50: actives raise or lower the signal unless noted; outcome: actives raise or lower the signal unless noted
Summary of the method: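 After transient cis-reporter transfection, HepG2 cells receive test chemical for 24 h. Reporter mRNA levels, measured by RT-PCR and capillary electrophoresis fluorescence, are analysed bidirectionally relative to the DMSO baseline.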

[5] = molecular target: Hepatocyte nuclear factor 3-beta (Homo sapiens) (UniProt Q9Y261); experiment: ATG_FoxA2_CIS: Attagene CIS-FACTORIAL HepG2 Assay for human Forkhead box A2 (FOXA2) (AID 2282942); settings: HepG2 cis-reporter transcription factor activity, 24 h; actives raise or lower the signal
Hepatocyte nuclear factor 3-beta (Homo sapiens), sequence (Q9Y261 whole entry, looked up): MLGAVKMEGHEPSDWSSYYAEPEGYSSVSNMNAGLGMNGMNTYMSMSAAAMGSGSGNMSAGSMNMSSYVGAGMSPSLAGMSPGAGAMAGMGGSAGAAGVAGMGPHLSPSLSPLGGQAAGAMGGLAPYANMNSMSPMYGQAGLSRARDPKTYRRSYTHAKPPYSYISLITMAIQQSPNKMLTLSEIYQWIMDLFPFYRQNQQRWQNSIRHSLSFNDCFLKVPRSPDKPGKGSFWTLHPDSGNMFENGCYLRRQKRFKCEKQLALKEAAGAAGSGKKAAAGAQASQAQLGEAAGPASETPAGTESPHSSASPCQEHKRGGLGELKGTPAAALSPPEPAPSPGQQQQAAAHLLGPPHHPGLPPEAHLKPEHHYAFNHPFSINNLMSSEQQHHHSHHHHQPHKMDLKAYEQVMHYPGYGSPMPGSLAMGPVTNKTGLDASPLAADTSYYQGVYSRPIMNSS
Summary of the method: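 Endogenous transcription factor activity is captured via cis-element-driven reporter transcripts in transfected HepG2. Total RNA taken at 24 h post-dosing; labelled RT-PCR products resolved by capillary electrophoresis. Gain or loss fitted versus DMSO.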

[6] = ATG_FoxO_CIS: Attagene CIS-FACTORIAL HepG2 Assay for human Forkhead box O (FoxO) (AID 2282943); settings: HepG2 Attagene cis-reporter, FoxO element, mRNA; actives raise or lower the signal
Summary of the method: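 Values reflect reporter mRNA induction or loss in HepG2 cells 24 h post-dosing, fitted bidirectionally with DMSO as negative control and baseline. Detection used RT-PCR and fluorescence capillary electrophoresis.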

[7] = ATG_GATA_CIS: Attagene CIS-FACTORIAL HepG2 Assay for human GATA Binding Protein (AID 2282944); settings: HepG2 GATA cis-element reporter, Attagene multiplex mRNA; actives raise or lower the signal
Summary of the method: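 Measures endogenous transcription factor-driven reporter mRNA in HepG2 cells transiently carrying cis-regulated constructs. 24 h dosing; RNA via oligo(dT) reverse transcription, PCR, HpaI digestion, capillary electrophoresis; fitted relative to DMSO.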

[8] = ATG_GLI_CIS: Attagene CIS-FACTORIAL HepG2 Assay for human Zinc Finger Protein GLI1 (AID 2282945); settings: HepG2, Attagene cis-factorial reporter mRNA, GLI element; actives raise or lower the signal
Summary of the method: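 HepG2 cells transiently transfected with cis-promoter multiplexed reporter units report endogenous transcription factor activity. After 24 h chemical exposure, reporter mRNA was quantified by RT-PCR, 6-FAM labelling, HpaI digestion and capillary electrophoresis, with bidirectional fitting against DMSO.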

[9] = molecular target: Bile acid receptor (Homo sapiens) (UniProt Q96RI1); experiment: ATG_IR1_CIS: Attagene CIS-FACTORIAL HepG2 Assay for human Nuclear Receptor Subfamily 1 Group H Member 4 (NR1H4), IR1 submotif (AID 2282946); settings: IR1 reporter transcription, actives raise or lower the signal
Bile acid receptor (Homo sapiens), sequence (Q96RI1 whole entry, looked up): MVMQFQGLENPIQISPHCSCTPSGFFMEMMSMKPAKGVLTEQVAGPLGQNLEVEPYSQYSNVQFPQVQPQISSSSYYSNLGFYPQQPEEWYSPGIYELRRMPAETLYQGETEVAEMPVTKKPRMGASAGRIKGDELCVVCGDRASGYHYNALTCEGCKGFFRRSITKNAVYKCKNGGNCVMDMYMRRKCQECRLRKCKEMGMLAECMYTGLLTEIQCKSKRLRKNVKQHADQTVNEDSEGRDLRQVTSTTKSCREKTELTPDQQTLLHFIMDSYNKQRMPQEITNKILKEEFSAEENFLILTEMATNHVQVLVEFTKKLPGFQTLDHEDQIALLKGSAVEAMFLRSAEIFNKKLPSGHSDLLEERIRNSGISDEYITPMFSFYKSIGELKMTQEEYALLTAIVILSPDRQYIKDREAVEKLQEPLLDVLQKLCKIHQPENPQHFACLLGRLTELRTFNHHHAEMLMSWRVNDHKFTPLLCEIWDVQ
Summary of the method: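 Transient MRTU transfection, HepG2; 24 h dosing; RNA → RT-PCR → 6-FAM primer extension → HpaI digest → capillary electrophoresis fluorescence. Gain/loss of signal fitted relative to DMSO.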

[10] = ATG_GRE_CIS: Attagene CIS-FACTORIAL HepG2 Assay for human Glucocorticoid Response Elements (GRE) (AID 2282947); settings: HepG2 GRE cis-reporter, Attagene multiplex mRNA; AC50: actives raise or lower the signal unless noted; outcome: actives raise or lower the signal unless noted
Summary of the method: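 HepG2 cells transiently transfected with multiple cis-promoter reporter units measure endogenous TF activity; 24 h compound exposure. Reporter mRNA quantified by RT-PCR, FAM labelling, HpaI digestion and capillary electrophoresis; bidirectional fit vs DMSO baseline.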

[11] = ATG_M_32_CIS: Attagene CIS-FACTORIAL HepG2 Assay for M32 Transcription Factor (Internal Marker) (AID 2282949); settings: HepG2 Attagene cis-factorial M32 reporter, mRNA; actives raise or lower the signal;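 note: background control marker of the multiplexed CIS panel rather than a real target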
Summary of the method: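 Following 24 h chemical exposure of HepG2 cells transiently expressing cis-promoter reporter constructs, reporter transcript levels were determined by RT-PCR with fluorescent labelling and capillary electrophoresis, then fitted bidirectionally against DMSO.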

[12] = ATG_M_06_CIS: Attagene CIS-FACTORIAL HepG2 Assay for M06 Transcription Factor (Internal Marker) (AID 2282950); settings: HepG2 Attagene CIS-FACTORIAL M06 internal marker reporter; actives raise or lower the signal
Summary of the method: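 One of many multiplexed endpoints: HepG2 reporter mRNA after 24 h dosing, detected by RT-PCR and capillary electrophoresis fluorescence; gain or loss of signal analysed against DMSO.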

[13] = molecular target: Hypoxia-inducible factor 1-alpha (Homo sapiens) (UniProt Q16665); experiment: ATG_HIF1a_CIS: Attagene CIS-FACTORIAL HepG2 Assay for human Hypoxia Inducible Factor 1 (HIF1A) (AID 2282951); settings: HepG2 Attagene cis-factorial HIF1a reporter transcription; actives raise or lower the signal
Hypoxia-inducible factor 1-alpha (Homo sapiens), sequence (Q16665 whole entry, looked up): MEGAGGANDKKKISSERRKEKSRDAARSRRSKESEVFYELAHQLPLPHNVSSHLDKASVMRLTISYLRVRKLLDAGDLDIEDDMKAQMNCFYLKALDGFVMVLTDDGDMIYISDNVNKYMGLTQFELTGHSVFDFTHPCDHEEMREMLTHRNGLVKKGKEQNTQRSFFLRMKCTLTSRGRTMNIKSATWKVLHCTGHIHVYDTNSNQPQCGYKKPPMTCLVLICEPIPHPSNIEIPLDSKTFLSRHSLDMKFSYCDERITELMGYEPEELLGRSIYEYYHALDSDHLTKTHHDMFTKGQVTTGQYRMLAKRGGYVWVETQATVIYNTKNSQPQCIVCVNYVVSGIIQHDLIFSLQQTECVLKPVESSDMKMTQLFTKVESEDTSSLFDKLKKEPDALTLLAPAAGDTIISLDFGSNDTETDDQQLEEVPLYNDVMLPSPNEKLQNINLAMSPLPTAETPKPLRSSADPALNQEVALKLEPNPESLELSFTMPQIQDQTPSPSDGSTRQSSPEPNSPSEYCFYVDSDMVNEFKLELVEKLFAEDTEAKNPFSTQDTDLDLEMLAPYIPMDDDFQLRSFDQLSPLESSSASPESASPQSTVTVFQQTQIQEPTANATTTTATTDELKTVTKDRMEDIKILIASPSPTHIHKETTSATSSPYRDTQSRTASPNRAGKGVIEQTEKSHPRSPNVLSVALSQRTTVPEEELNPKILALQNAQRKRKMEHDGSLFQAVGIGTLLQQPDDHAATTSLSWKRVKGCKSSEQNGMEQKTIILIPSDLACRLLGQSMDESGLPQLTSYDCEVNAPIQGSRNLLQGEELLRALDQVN
Summary of the method: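 Activity is fitted in both directions relative to DMSO. Reporter transcripts are read by RT-PCR, fluorescent primer extension and capillary electrophoresis after 24 h chemical treatment. The cells are HepG2 carrying transiently transfected cis-element-driven reporter units responding to endogenous factors.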

[14] = molecular target: Hepatocyte nuclear factor 6 (Homo sapiens) (UniProt Q9UBC0); experiment: ATG_HNF6_CIS: Attagene CIS-FACTORIAL HepG2 Assay for human Hepatocyte Nuclear Factor 6 (HNF6) (AID 2282952); settings: HepG2 Attagene cis-factorial HNF6 reporter transcription; actives raise or lower the signal
Hepatocyte nuclear factor 6 (Homo sapiens), sequence (Q9UBC0 whole entry, looked up, the tested form may be a part): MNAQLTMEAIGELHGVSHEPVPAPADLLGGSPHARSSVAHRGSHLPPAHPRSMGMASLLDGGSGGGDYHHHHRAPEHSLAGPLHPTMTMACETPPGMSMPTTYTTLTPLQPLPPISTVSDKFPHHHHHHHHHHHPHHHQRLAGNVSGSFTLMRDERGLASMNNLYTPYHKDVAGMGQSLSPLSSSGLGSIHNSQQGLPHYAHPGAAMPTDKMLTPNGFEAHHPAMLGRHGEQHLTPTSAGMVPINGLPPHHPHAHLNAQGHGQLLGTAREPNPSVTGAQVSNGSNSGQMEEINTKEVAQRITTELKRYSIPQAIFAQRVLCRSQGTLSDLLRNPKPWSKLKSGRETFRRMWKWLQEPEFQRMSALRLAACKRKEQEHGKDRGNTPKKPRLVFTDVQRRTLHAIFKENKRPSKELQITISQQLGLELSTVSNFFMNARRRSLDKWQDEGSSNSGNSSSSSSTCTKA
Summary of the method: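 Reporter mRNA induction or loss in HepG2 after 24 h exposure; transient cis-MRTU transfection; fragments quantified by capillary electrophoresis; bidirectional analysis, DMSO as negative control.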

[15] = molecular target: Heat shock factor protein 1 (Homo sapiens) (UniProt Q00613); experiment: ATG_HSE_CIS: Attagene CIS-FACTORIAL HepG2 Assay for human Heat Shock Transcription Factor 1 (HSE) (AID 2282953); settings: HepG2 HSE cis-reporter, Attagene RNA transcription; actives raise or lower the signal
Heat shock factor protein 1 (Homo sapiens), sequence (Q00613 whole entry, looked up): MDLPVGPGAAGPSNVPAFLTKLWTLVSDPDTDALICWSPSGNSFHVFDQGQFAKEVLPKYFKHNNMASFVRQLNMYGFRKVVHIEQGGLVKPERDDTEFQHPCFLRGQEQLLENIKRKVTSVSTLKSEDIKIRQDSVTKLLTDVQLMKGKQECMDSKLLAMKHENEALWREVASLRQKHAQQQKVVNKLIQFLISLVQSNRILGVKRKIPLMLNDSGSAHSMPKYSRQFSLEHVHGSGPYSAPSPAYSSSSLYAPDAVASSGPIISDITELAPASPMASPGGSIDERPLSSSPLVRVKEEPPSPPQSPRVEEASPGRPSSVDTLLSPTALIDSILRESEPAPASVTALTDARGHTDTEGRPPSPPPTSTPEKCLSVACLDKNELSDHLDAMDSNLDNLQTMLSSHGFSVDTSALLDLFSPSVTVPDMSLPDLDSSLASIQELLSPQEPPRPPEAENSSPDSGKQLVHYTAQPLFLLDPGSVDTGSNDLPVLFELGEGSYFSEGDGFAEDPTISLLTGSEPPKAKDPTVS
Summary of the method: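 Using HepG2 with transfected cis-driven reporter constructs, compound effects on endogenous factor activity are scored as reporter mRNA change at 24 h. Detection: RT-PCR, HpaI digestion, capillary electrophoresis; bidirectional fitting to DMSO.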

[16] = ATG_MRE_CIS: Attagene CIS-FACTORIAL HepG2 Assay for human Metal Responsive Element (MRE) (AID 2282954); settings: HepG2 MRE cis-reporter transcription, Attagene multiplex; actives raise or lower the signal
Summary of the method: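 HepG2 cells transiently transfected with multiple cis-element reporter units measure endogenous MTF1-driven transcription. After 24 h compound exposure, reporter mRNA is quantified by RT-PCR with 6-FAM labelling, HpaI digestion and capillary electrophoresis; bidirectional fits versus DMSO.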

[17] = ATG_PBREM_CIS: Attagene CIS-FACTORIAL HepG2 Assay for human Phenobarbital-responsive Enhancer Module (PBREM) (AID 2282955); settings: HepG2 PBREM cis-reporter, Attagene multiplexed transcription; actives raise or lower the signal
Summary of the method: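 Endogenous transcription factor activity was read from reporter transcripts in transiently transfected human HepG2 liver cells after 24 h dosing. RT-PCR products were fluorescently labelled, HpaI-cut and sized by capillary electrophoresis; activity fitted bidirectionally against DMSO baseline.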

[18] = molecular target: Paired box protein Pax-6 (Homo sapiens) (UniProt P26367); experiment: ATG_Pax6_CIS: Attagene CIS-FACTORIAL HepG2 Assay for human Paired Box 6 (PAX6) (AID 2282956); settings: HepG2 CIS-FACTORIAL PAX6 reporter transcription, RNA readout; actives raise or lower the signal
Paired box protein Pax-6 (Homo sapiens), sequence (P26367 whole entry, looked up): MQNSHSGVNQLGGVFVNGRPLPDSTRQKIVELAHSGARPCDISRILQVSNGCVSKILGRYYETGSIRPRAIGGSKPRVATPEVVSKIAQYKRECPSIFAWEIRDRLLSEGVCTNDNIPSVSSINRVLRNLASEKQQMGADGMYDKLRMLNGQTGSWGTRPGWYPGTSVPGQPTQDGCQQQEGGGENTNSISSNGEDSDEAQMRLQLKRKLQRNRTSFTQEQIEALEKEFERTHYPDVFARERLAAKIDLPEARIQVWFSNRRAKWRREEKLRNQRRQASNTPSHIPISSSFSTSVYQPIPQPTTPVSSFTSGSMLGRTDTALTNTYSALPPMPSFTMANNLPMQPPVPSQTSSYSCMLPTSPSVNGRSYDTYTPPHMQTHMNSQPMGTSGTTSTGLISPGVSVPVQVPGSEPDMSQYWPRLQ
Summary of the method: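 After twenty-four hours of chemical exposure, transfected HepG2 cells are harvested for RNA. Cis-promoter reporter transcripts are amplified, fluorescently labelled and sized by capillary electrophoresis, with gain and loss of signal scored against DMSO.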

[19] = ATG_PXRE_CIS: Attagene CIS-FACTORIAL HepG2 Assay for human Pregnane X Receptor Element (PXRE) (AID 2282957); settings: HepG2 Attagene CIS-FACTORIAL PXRE reporter, mRNA; actives raise or lower the signal
Summary of the method: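 Transiently transfected HepG2 cells were dosed and incubated for 24 h. RNA was then isolated, DNase-treated, reverse-transcribed and reporter sequences amplified. Labeled, HpaI-digested fragments were quantified by capillary electrophoresis against DMSO.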

[20] = ATG_ISRE_CIS: Attagene CIS-FACTORIAL HepG2 Assay for human Interferon Regulatory Factor 1 (IRF1) binding to an Interferon-Stimulated Response Element (ISRE) (AID 2282948); settings: HepG2 ISRE cis-reporter (Attagene), mRNA transcription readout; actives raise or lower the signal
Summary of the method: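 Quantitation relies on labelled RT-PCR fragments separated by capillary electrophoresis. Human HepG2 cells bearing cis-promoter reporter constructs were treated 24 h; DMSO served as baseline for bidirectional fitting.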

SMILES: Cc1ccc2ccc3ccc(C)cc3c2c1
- outcome [1]: inactive
- outcome [2]: inactive
- outcome [3]: inactive
- outcome [4]: inactive
- outcome [5]: inactive
- outcome [6]: inactive
- outcome [7]: inactive
- outcome [8]: inactive
- outcome [9]: inactive
- outcome [10]: inactive
- outcome [11]: inactive
- outcome [12]: inactive
- outcome [13]: inactive
- outcome [14]: inactive
- outcome [15]: inactive
- outcome [16]: inactive
- outcome [17]: inactive
- outcome [18]: inactive
- AC50 [19]: 8.1 µM (active)

SMILES: CC1=NN(c2ccccc2)C(=O)C1
- outcome [1]: inactive
- outcome [2]: inactive
- outcome [3]: inactive
- outcome [4]: inactive
- outcome [5]: inactive
- outcome [6]: inactive
- outcome [7]: inactive
- outcome [8]: inactive
- outcome [9]: inactive
- outcome [10]: inactive
- outcome [20]: inactive
- outcome [11]: inactive
- outcome [12]: inactive
- outcome [15]: inactive
- outcome [16]: inactive
- outcome [18]: inactive
- AC50 [19]: 66.2 µM (active) and 60 µM (active)

SMILES: NNC(=O)CCCCC(=O)NN
- outcome [1]: inactive
- outcome [2]: inactive
- outcome [3]: inactive
- outcome [4]: inactive
- outcome [5]: inactive
- outcome [6]: inactive
- outcome [7]: inactive
- outcome [8]: inactive
- outcome [9]: inactive
- outcome [10]: inactive
- outcome [20]: inactive
- outcome [11]: inactive
- outcome [12]: inactive
- outcome [13]: inactive
- outcome [14]: inactive
- outcome [16]: inactive
- outcome [17]: inactive
- outcome [18]: inactive
- outcome [19]: inactive

SMILES: O=C1c2ccc(O)c(O)c2C(=O)c2c(O)ccc(O)c21
- outcome [1]: inactive
- outcome [2]: inactive
- AC50 [3]: 13.6 µM (active)
- outcome [4]: inactive
- outcome [5]: inactive
- outcome [6]: inactive
- outcome [7]: inactive
- outcome [8]: inactive
- outcome [9]: inactive
- outcome [10]: inactive
- outcome [20]: inactive
- outcome [11]: inactive
- outcome [12]: inactive
- AC50 [13]: 12.6 µM (active)
- outcome [14]: inactive
- outcome [16]: inactive
- outcome [17]: inactive
- outcome [18]: inactive
- AC50 [19]: 13.5 µM (active)

SMILES: Cc1cncc(C)c1
- outcome [1]: inactive
- outcome [2]: inactive
- outcome [3]: inactive
- outcome [4]: inactive
- outcome [5]: inactive
- outcome [6]: inactive
- outcome [7]: inactive
- outcome [8]: inactive
- outcome [9]: inactive
- outcome [10]: inactive
- outcome [11]: inactive
- outcome [12]: inactive
- outcome [13]: inactive
- outcome [14]: inactive
- outcome [15]: inactive
- outcome [16]: inactive
- outcome [17]: inactive
- outcome [18]: inactive
- outcome [19]: inactive

SMILES: Nc1cc(Cl)c(-c2cc(Cl)c(N)cc2Cl)cc1Cl
- outcome [1]: inactive
- outcome [2]: inactive
- outcome [3]: inactive
- outcome [4]: inactive
- outcome [5]: inactive
- outcome [6]: inactive
- outcome [7]: inactive
- outcome [8]: inactive
- outcome [9]: inactive
- outcome [10]: inactive
- outcome [20]: inactive
- outcome [11]: inactive
- outcome [12]: inactive
- outcome [13]: inactive
- outcome [14]: inactive
- AC50 [16]: 13.2 µM (active)
- outcome [17]: inactive
- outcome [18]: inactive
- AC50 [19]: 2.97 µM (active)

SMILES: C=CC(=O)OCC(CO)(COCC(COC(=O)C=C)(COC(=O)C=C)COC(=O)C=C)COC(=O)C=C
- AC50 [1]: 3.04 µM (active)
- AC50 [2]: 16.2 µM (active)
- outcome [3]: inactive
- outcome [4]: inactive
- outcome [5]: inactive
- AC50 [6]: 3.66 µM (active)
- outcome [7]: inactive
- outcome [8]: inactive
- outcome [9]: inactive
- outcome [10]: inactive
- outcome [11]: inactive
- outcome [12]: inactive
- AC50 [13]: 2.92 µM (active)
- outcome [14]: inactive
- outcome [15]: inactive
- AC50 [16]: 2.9 µM (active)
- outcome [17]: inactive
- AC50 [18]: 2.71 µM (active)
- outcome [19]: inactive

Source: PubChem BioAssay (EPA / NIEHS)
